Structures can show the parent of a compound that is named as a salt. ± gives the standard deviation of the averaged measurements.
Each compound was assayed on E. coli TESEC Mtb Asd (assay: growth (OD600 after 10 h); higher = more growth (less inhibition)). Conditions: arabinose induction (level): Low; compound 0.1 mM; raw OD600 reference: median of DMSO wells 0.417, cell-free background 0.041.
Experimental: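 TESEC E. coli strains in which the native enzyme is deleted and replaced by arabinose-inducible Mtb Asd, DapB, CysH or TrpD, each grown in its selective medium. Strains were screened against the Prestwick library at 0.1 mM and 1% DMSO in 384-well format at low and high arabinose induction. Growth is read as OD600 after 10 h in triplicate.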

| SMILES | growth |
| --- | --- |
| COc1ncnc(NS(=O)(=O)c2ccc(N)cc2)c1OC [Sulfadoxine] | 0.382 ± 0.062 |
| c1ccc(C2CN3CCSC3=N2)cc1 (stereo not given) [Tetramisole hydrochloride] | 0.358 ± 0.046 |
| CCCC1O[C@@H]2C[C@H]3[C@@H]4CCC5=CC(=O)C=C[C@]5(C)[C@H]4[C@@H](O)C[C@]3(C)[C@]2(C(=O)CO)O1 (stereo not given in full) [Budesonide] | 0.31 ± 0.025 |
| COc1cc2ncnc(Nc3ccc(F)c(Cl)c3)c2cc1OCCCN1CCOCC1 [Gefitinib] | 0.454 ± 0.038 |
| C[C@H]1C[C@@H]2[C@H]([C@@H](O)C[C@@]3(C)[C@H]2CC[C@]3(O)C(=O)CO)[C@@]2(C)C=CC(=O)C=C12 [Methylprednisolone, 6-alpha] | 0.475 ± 0.018 |
| C[C@@H](O)[C@H]1C(=O)N2C(C(=O)O)=C(SCCNC=N)C[C@H]12 [Imipenem] | 0.37 ± 0.065 |
| CC(=O)Oc1ccccc1C(=O)Nc1ncc([N+](=O)[O-])s1 [Nitazoxanide] | 0.05953 ± 0.00059 |
| CC[C@H](C)[C@H](N)C1=N[C@H](C(=O)N[C@@H](CC(C)C)C(=O)N[C@H](CCC(=O)O)C(=O)N[C@H](C(=O)N[C@H]2CCCCNC(=O)[C@H](CC(N)=O)NC(=O)[C@@H](CC(=O)O)NC(=O)[C@H](Cc3cnc[nH]3)NC(=O)[C@@H](Cc3ccccc3)NC(=O)[C@H]([C@@H](C)CC)NC(=O)[C@@H](CCCN)NC2=O)[C@@H](C)CC)CS1 [Bacitracin] | 0.269 ± 0.054 |
| c1ccc([C@H]2CN3CCSC3=N2)cc1 [Levamisole hydrochloride] | 0.428 ± 0.026 |
| CN(Cc1cnc2nc(N)nc(N)c2n1)c1ccc(C(=O)N[C@@H](CCC(=O)O)C(=O)O)cc1 (racemic) [Amethopterin (R,S)] | 0.368 ± 0.029 |
| CCOC(=O)C1=C[C@]2(CC)CCCN3CCc4c(n1c1ccccc41)[C@@H]32 [Vinpocetine] | 0.379 ± 0.069 |
| COc1ccccc1O [Guaiacol] | 0.364 ± 0.063 |
| CC(=O)Oc1ccccc1C(=O)O [Acetylsalicylic acid] | 0.314 ± 0.022 |
| C[C@]12CC[C@@H]3c4ccc(O)cc4C[C@@H](CCCCCCCCC[S+]([O-])CCCC(F)(F)C(F)(F)F)[C@H]3[C@@H]1CC[C@@H]2O (stereo not given in full) [Fulvestrant] | 0.415 ± 0.041 |
| CC(=O)O[C@H]1C[C@@H]2CC[C@@H]3[C@H](CC[C@@]4(C)[C@H]3C[C@H]([N+]3(C)CCCCC3)[C@@H]4OC(C)=O)[C@@]2(C)C[C@@H]1N1CCCCC1 [Vecuronium bromide] | 0.124 ± 0.0035 |
| NS(=O)(=O)c1cc(C2(O)NC(=O)c3ccccc32)ccc1Cl (stereo not given) [Chlorthalidone] | 0.462 ± 0.078 |
| CC[C@H]1OC(=O)[C@H](C)[C@@H](O[C@H]2C[C@@](C)(OC)[C@@H](O)[C@H](C)O2)[C@H](C)[C@@H](O[C@@H]2O[C@H](C)C[C@H](N(C)C)[C@H]2O)[C@](C)(O)C[C@@H](C)CN(C)[C@H](C)[C@@H](O)[C@]1(C)O [Azithromycin] | 0.0647 ± 0.0021 |
| CC(=O)N(CC(O)CN(C(C)=O)c1c(I)c(C(=O)NCC(O)CO)c(I)c(C(=O)NCC(O)CO)c1I)c1c(I)c(C(=O)NCC(O)CO)c(I)c(C(=O)NCC(O)CO)c1I (stereo not given) [Iodixanol] | 0.421 ± 0.015 |
| CN1CCN2c3ccccc3Cc3ccccc3C2C1 (stereo not given) [Mianserine hydrochloride] | 0.303 ± 0.04 |
| Clc1ccc2nsnc2c1NC1=NCCN1 [Tizanidine HCl] | 0.383 ± 0.057 |

| SMILES | growth |
| --- | --- |
| CC(=O)[C@H]1CC[C@H]2[C@@H]3CCC4=CC(=O)CC[C@]4(C)[C@H]3CC[C@]12C [Progesterone] | 0.219 ± 0.012 |
| C#Cc1cccc(Nc2ncnc3cc(OCCOC)c(OCCOC)cc23)c1 [Erlotinib] | 0.303 ± 0.066 |
| Nc1cc(-c2ccncc2)c[nH]c1=O [Amrinone] | 0.385 ± 0.074 |
| COc1cc2nc(N3CCN(C(=O)C4COc5ccccc5O4)CC3)nc(N)c2cc1OC (stereo not given) [Doxazosin mesylate] | 0.0521 ± 0.004 |
| CN1CCN(CCCN2c3ccccc3Sc3ccc(S(=O)(=O)N(C)C)cc32)CC1 [Thioproperazine dimesylate] | 0.246 ± 0.049 |
| O=c1[nH]c(=O)n([C@H]2C[C@H](O)[C@@H](CO)O2)cc1C(F)(F)F [Trifluridine] | 0.203 ± 0.0098 |
| COc1ccc2cc(CCC(C)=O)ccc2c1 [Nabumetone] | 0.247 ± 0.04 |
| CCN(CC)CCNC(=O)c1cc(Br)c(N)cc1OC [Bromopride] | 0.4797 ± 0.0047 |
| O=C1C(O)=C(O)C(=O)C(O)=C1O [Tetrahydroxy-1,4-quinone hydrate] | 0.427 ± 0.082 |
| CC(=O)N(O)CCCCCNC(=O)CCC(=O)N(O)CCCCCNC(=O)CCC(=O)N(O)CCCCCN [Deferoxamine mesylate] | 0.141 ± 0.027 |
| O=c1cc(-c2ccc(O)c(O)c2)oc2cc(O)cc(O)c12 [Luteolin] | 0.063 ± 0.0053 |
| Nc1nc(=O)c2nc(CNc3ccc(C(=O)N[C@@H](CCC(=O)O)C(=O)O)cc3)cnc2[nH]1 [Folic acid] | 0.318 ± 0.021 |
| O=C(O)CNC(=O)C(CS)Cc1ccccc1 (stereo not given) [Thiorphan] | 0.382 ± 0.034 |
| CC1(C)S[C@@H]2[C@H](NC(=O)[C@H](NC(=O)N3CCNC3=O)c3ccccc3)C(=O)N2[C@H]1C(=O)O [Azlocillin sodium salt] | 0.442 ± 0.025 |
| Clc1cnccn1 [2-Chloropyrazine] | 0.307 ± 0.049 |
| O=C(C1CCCCC1)N1CC(=O)N2CCc3ccccc3C2C1 (stereo not given) [Praziquantel] | 0.278 ± 0.026 |
| C#C[C@]1(O)CC[C@H]2[C@@H]3CCC4=CC(=O)CC[C@@H]4[C@H]3CC[C@@]21CC [Norgestrel-(-)-D] | 0.429 ± 0.018 |
| CCCCOc1ccc(C(=O)CCN2CCCCC2)cc1 [Dyclonine hydrochloride] | 0.252 ± 0.01 |
| CC1CCc2c(N3CCC(O)CC3)c(F)cc3c(=O)c(C(=O)O)cn1c23 (stereo not given) [Nadifloxacin] | 0.0485 ± 0.0008 |
| OC(c1cc(C(F)(F)F)nc2c(C(F)(F)F)cccc12)C1CCCCN1 (stereo not given) [Mefloquine hydrochloride] | 0.055 ± 0.0046 |

Reference: the supplement of paper PMC9262897, “Low-cost anti-mycobacterial drug discovery using engineered E. coli” (Nature Communications, 2022)
